For 15 compounds, growth results are on record in PubChem BioAssay (NCI).

“And” between values parts separate entries of the source, which are not always exact repeats. Equal values may be shown once. The panel holds about 83,000 compounds, 20% with a hit somewhere; the sample as a whole holds those more often.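 Step 1: grow cells in 96-well plates. Step 2: add test compound at a single concentration. Step 3: incubate 48 h. Step 4: record percent growth.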 The source made the active and inactive calls. How the source made its calls: active means growth percent below 10; inactive means the rest.

The test relates to MOLT-4 leukemia. Briefly: NCI-60 one-dose screen, 48 h (100 = growth as untreated, 0 = no growth, -100 = all killed). Particulars: 10 µM unless noted.
Regarding `CC1CCCC(=O)O1` (stereo not given), the growth is 99.5% (inactive) and 106% (inactive).

Consider `Cc1ccc(S(=O)(=O)NCN2C(=O)c3ccccc3C2=O)cc1`, for which the growth is 93.6% (inactive).

On to `O=C(N/N=C/c1cccc2ccccc12)C1CC1`, for which the growth was 67.1% (inactive) and 113% (inactive).

In the case of `CN(C)CCCNC1=C(Cl)C(=O)c2ccccc2C1=O`, the growth was 57% (inactive) and 79.3% (inactive).

As to `CN(C)c1ccc(C(=C2C=CC(=[N+](C)C)C=C2)c2ccccc2Cl)cc1`, the growth was -26.3% (active) and 5.09% (active).

For `OCc1ccccn1`, the growth was 99.1% (inactive).

Regarding `Nc1ccccc1SC1CC(=O)N(c2cccc3ccccc23)C1=O` (stereo not given), the growth is 83.5% (inactive).

Regarding `CC(=O)Nc1cccc2c1CCCC2`, the growth was 104% (inactive) and 102% (inactive).

On to `NC(=O)c1ccccc1OCC(O)CO` (stereo not given), for which the growth was 108% (inactive).

As to `Nc1ccccc1Nc1ccccc1`, the growth is 53.5% (inactive) and 88.3% (inactive).

In the case of `N/C(=N\N=C\c1ccc2c(c1)OCO2)N/N=C\c1ccc2c(c1)OCO2`, the growth is 95.4% (inactive) and 50.3% (inactive).

In the case of `N#C/C(=C/c1c(O)ccc2ccccc12)C(N)=O`, the growth was 92.4% (inactive).

For `Oc1ccc(/C=C/c2ccccc2)cc1`, the growth is 61.6% (inactive) and 47.5% (inactive).

Turning to `COc1ccc2ccccc2c1/C=N/N1CCCCC1`, the growth is 88.3% (inactive).

Take `O=C(Nc1cccc(-n2ccc3c(NC(=O)c4ccccc4)nccc32)c1)c1ccc(Cl)c(C(F)(F)F)c1`: the growth is -4.82% (active) and 10.3% (inactive).
